Rows were chosen to be rich in hits. Some 3.7% of all compounds tested hit in one or more screens of this group.
BoNT F protease: BoNT/F light chain protease inhibitors, primary screen, biochemical, flow cytometry, MLPCN library. Multiplex microsphere protease cleavage assay. Botulinum neurotoxin type F light chain protease (Clostridium botulinum). actives 0.22% (n = 360,000). inhibition, % at 10 µM; in the data active means inhibition above about 35%, passing the limit was not always enough; inconclusive means no clear call, values can overlap the other calls
MazF activator: activators of E. coli MazEF toxin-antitoxin RNase, primary screen, biochemical, fluorescence, uHTS | Endoribonuclease toxin MazF (Escherichia coli (strain K12)), P0AE70 | FAM/BHQ RNA-DNA oligo cleavage fluorescence, 5 h | activation, % at 20 µM | actives 0.32% (n = 350,000) | AID 504720, 2011; in the data active means activation above about 50%
Anthrax LF inh2: Bacillus anthracis LF protease inhibitors, primary screen, biochemical, multiplex microsphere, MLPCN library. multiplex microsphere protease cleavage assay. inhibition, % at 10 µM. actives 0.12% (n = 360,000). AID 588501, 2011
Target sequence (P15917 whole entry, looked up): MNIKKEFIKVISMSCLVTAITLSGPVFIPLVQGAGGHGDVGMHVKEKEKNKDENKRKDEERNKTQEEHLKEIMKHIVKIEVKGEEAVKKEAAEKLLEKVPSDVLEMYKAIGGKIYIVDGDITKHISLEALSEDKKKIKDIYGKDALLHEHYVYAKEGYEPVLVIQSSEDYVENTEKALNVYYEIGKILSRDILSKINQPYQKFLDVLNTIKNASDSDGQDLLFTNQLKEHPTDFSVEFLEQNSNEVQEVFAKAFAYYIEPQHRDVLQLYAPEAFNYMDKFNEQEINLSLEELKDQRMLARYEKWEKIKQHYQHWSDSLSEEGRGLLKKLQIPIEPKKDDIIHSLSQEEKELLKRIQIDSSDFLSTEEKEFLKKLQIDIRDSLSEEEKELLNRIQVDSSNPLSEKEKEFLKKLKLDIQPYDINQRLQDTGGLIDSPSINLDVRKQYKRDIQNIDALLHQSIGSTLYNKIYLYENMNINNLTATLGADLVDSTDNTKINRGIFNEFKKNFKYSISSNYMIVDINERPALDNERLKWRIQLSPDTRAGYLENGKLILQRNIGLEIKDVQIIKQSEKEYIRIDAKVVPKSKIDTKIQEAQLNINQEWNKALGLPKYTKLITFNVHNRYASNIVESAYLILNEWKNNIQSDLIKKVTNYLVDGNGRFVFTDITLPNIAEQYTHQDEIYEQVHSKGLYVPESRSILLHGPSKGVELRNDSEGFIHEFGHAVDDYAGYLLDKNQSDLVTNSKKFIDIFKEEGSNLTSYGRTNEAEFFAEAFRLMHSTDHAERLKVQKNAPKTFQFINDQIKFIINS
BoNT A protease: BoNT/A light chain protease inhibitors, primary screen, biochemical, flow cytometry, MLPCN library | Botulinum neurotoxin type A light chain protease (Clostridium botulinum A str. ATCC 3502) | multiplex microsphere protease substrate cleavage | inhibition, % at 10 µM | actives 0.17% (n = 360,000)
Bead autofluor: counter-screen for toxin protease inhibitors: compound fluorescence. compound autofluorescence counterscreen, microsphere flow cytometry; hits give high values. fluorescence intensity (test concentration not listed). actives 3.1% (n = 360,000); in the data active means fluorescence intensity above about 16000; inconclusive means no clear call, values can overlap the other calls
A number is an active result; – = inactive; ? = inconclusive; · = no result given. Unless noted, no stated cut-off is given here; in the data, active means inhibition above about 30%; inconclusive means no clear call, values can overlap the other calls; inactive means below that.

SMILES | BoNT F protease | MazF activator | Anthrax LF inh2 | BoNT A protease | Bead autofluor
COc1ccccc1NC(=O)Nc1ccc2c(c1)OCCO2 | – | – | – | – | –
O=C(CN1CCCCC1)c1c[nH]c2ccccc12 | – | – | – | – | –
CN(C)S(=O)(=O)c1ccc(C(=O)N(c2ccccn2)c2ccccn2)cc1 | – | – | – | – | 22500
Cc1nnc(N2CCCC(C(=O)Nc3cc(F)ccc3F)C2)c2nn(-c3ccccc3)c(C)c12 (stereo not given) | – | – | – | – | –
O=c1[nH]c2ccccc2c(O)c1O | – | – | – | – | –
Cc1ccc(N2CC(C(=O)NCc3ccc4c(c3)OCO4)CC2=O)cc1C (stereo not given) | – | – | – | ? | 22630
Cc1nn(CC(=O)NC(C)C(C)C)c(C)c1S(=O)(=O)N1CCCCC1 (stereo not given) | · | – | · | · | ·
CCOCCNC(=O)c1ccccc1C(=O)NCCOCC | – | – | – | – | 17947
CC1(C(=O)Nc2ccc(Cl)c(Cl)c2)CCN1C(=O)Cc1cccc2ccccc12 (stereo not given) | – | · | – | – | –
Cc1ccc2c(c1)CCCN2C(=O)c1ccoc1C | – | – | – | – | 21940
CC(C)NC(=S)NNC(=O)C12CC3CC(CC(C3)C1)C2 | – | – | – | ? | 24739
O=C(NC1CC1)c1cccc2c1C(=O)c1ccc(N3CCC(Cc4ccccc4)CC3)cc1S2(=O)=O | – | – | – | – | –
O=c1c2cc(N3CCOCC3)ccc2[nH]c(=S)n1Cc1ccco1 | ? | – | ? | ? | ?
Cc1cc(Cl)ccc1OCC(=O)OCC(=O)Nc1ccc(Cl)cn1 | – | – | – | – | –
COc1ccc(S(=O)(=O)N2CCN(C(=O)CC(C)C)CC2)cc1 | 40 | – | – | – | –
COCOCCn1cc(CN2CCS(=O)(=O)N(Cc3ccc(-c4ccc(F)cc4)cc3)C(C(C)C)C2=O)nn1 (stereo not given) | – | – | – | – | –
COc1ccccc1NC(=O)CCN1C(=O)C2C3CCC(C3)C2C1=O (stereo not given) | – | – | – | – | –
COc1ccc(N2CCN(C(=O)c3ccc(-n4nc(C)cc4C)cc3)CC2)cc1 | – | – | – | – | 25032
CC1(C)CC(=O)C=C(Nc2ccc(Br)cn2)C1 | – | – | – | – | –
O=S(=O)(Nc1cccnc1Cl)c1ccc2c(c1)OCCO2 | – | – | – | ? | 16615
Cc1ccc(SCc2nc3ccccc3n2CC(=O)Nc2ccccc2)cc1 | – | – | – | – | –
O=[N+]([O-])c1cc(S(=O)(=O)Nc2cccc(C(F)(F)F)c2)ccc1-n1nnc2ccccc21 | – | – | – | – | –
O=C(NCc1ccccc1)c1cc(C2COCCN2S(=O)(=O)c2ccccc2)on1 (stereo not given) | – | · | – | – | –
COc1cc(OC)cc(C(=O)OCC(=O)NC2CCCCCCC2)c1 | – | – | – | – | –
CCSc1nnc(-c2ccccc2N)c(=O)[nH]1 | – | – | – | – | 23571
SMILES | BoNT F protease | MazF activator | Anthrax LF inh2 | BoNT A protease | Bead autofluor
Cc1cc([N+](=O)[O-])ccc1NC(=O)c1csc(C)c1C | – | – | – | – | –
COc1ccccc1CC(=O)Nc1ncc(C)s1 | – | – | – | – | –
Cc1ccn2c(C(=O)N/N=C\c3cccs3)c(C)nc2c1 | – | – | – | – | 21815
COC(=O)C1=C(C)NC(=S)NC1c1ccc(OCC(=O)N2CCCCC2)c(OC)c1 (stereo not given) | – | – | – | – | –
Cc1n[nH]c(C)c1C(=O)CC1(O)C(=O)N(Cc2ccccc2)c2ccc(Br)cc21 (stereo not given) | – | – | – | – | 22972
CCOC(=O)c1c(-c2cccs2)csc1NC(=O)COC(=O)c1c(C)noc1C | – | – | – | – | 16276
COc1ccc(NC(=O)CSc2nnc(-c3ccccn3)n2-c2ccccc2)cc1OC | – | – | – | – | 20651
CC(=O)n1nc(-c2ccc(Cl)cc2)nc1NCc1ccco1 | – | – | – | – | 21596
FC(F)(F)c1nnc2c(Sc3ccccn3)nc3ccccc3n12 | – | – | – | – | 22962
CCOc1ccc(NC(=O)CSc2nnc(C3CC3)n2N)cc1 | – | – | – | – | 23438
O=C(c1cccc(S(=O)(=O)N2CCOCC2)c1)N1CCN(c2ccc(F)cc2)CC1 | – | – | – | – | 21227
CC(C)(C)c1cc(NS(=O)(=O)c2ccc3c(c2)OCCO3)on1 | – | – | – | – | –
Cc1nc(NCCC(C)C)c2nnn(Cc3ccccc3)c2n1 | – | – | – | – | –
COc1cccc(CN2CCN(C(=O)c3cccc(OC)c3)CC2)c1 | – | – | – | – | –
COc1ccc(C(=O)CSc2nnc(C3CC3)n2N)cc1 | – | – | – | ? | 22665
CCOc1ccc(OCC)c(NC(=O)CCn2c(=O)oc3ccccc32)c1 | – | – | – | ? | 19376
Cc1cc(C)c(-c2cc(C(=O)Nc3c(C)n(C)n(-c4ccccc4)c3=O)[nH]n2)c(O)c1 | – | – | – | – | –
CCN1CCN(C(=O)CN(C)S(=O)(=O)c2ccc(OC)c(C)c2)CC1 | – | – | – | – | –
CC(C)(C)CNC(=O)c1cccc2c1C(=O)c1ccc(N3CCCC3)cc1S2(=O)=O | – | – | – | – | –
NC(=O)CSc1nnnn1-c1ccc(OC(F)(F)F)cc1 | – | – | – | ? | 23160
Nc1c(C(=O)Nc2ccc(S(=O)(=O)N3CCCC3)cc2)sc2nc3cc4c(cc3cc12)CCC4 | – | 57 | – | – | –
Cc1cccc(OC(C)C(=O)NC2CCS(=O)(=O)C2)c1C (stereo not given) | – | – | – | – | –
CC(NC(=O)c1cccc(F)c1)C(c1cccs1)N1CCN(C)CC1 (stereo not given) | – | – | – | – | 23669
O=C(CSc1ccccn1)Nc1ccc(Br)cn1 | – | – | – | – | –
COc1cccc(-n2nnc3c(=O)n(Cc4ccc(F)cc4)cnc32)c1 | – | – | – | – | –
SMILES | BoNT F protease | MazF activator | Anthrax LF inh2 | BoNT A protease | Bead autofluor
CCn1ncc(C2=NOC(C(=O)Nc3cnn(C45CC6CC(CC(C6)C4)C5)c3)C2)c1C (stereo not given) | – | – | – | – | 21886
Cc1ccc(-n2c(Cn3nc(C(F)(F)F)cc3C)n[nH]c2=S)cc1 | – | – | – | ? | 17459
COCCn1c(SCC#N)nnc1-c1ccccc1O | – | – | – | – | 20776
N#CC1=C(SCC(=O)NCc2ccccc2)NC(=O)CC1c1ccco1 (stereo not given) | – | – | – | – | –
O=P(Nc1ccccc1Cl)(c1ccccc1)c1nc2c(s1)CCCC2 (stereo not given) | – | – | – | – | 17289
S=C(Nc1ccc(CN2CCCCC2)cc1)Nc1cccc(Cl)c1Cl | – | – | – | – | –
O=C(/C=C/c1cccc(Cl)c1)NCc1cccs1 | – | – | – | – | 21424
O=C1c2ccccc2C(=O)N1CCC(=O)N1CCCc2ccccc21 | – | – | – | – | –

Assay outcomes deposited in PubChem BioAssay by several laboratories.
